# Legend:
# [1] = target: T1, Aspartate--tRNA(Asp/Asn) ligase (Mycobacterium tuberculosis (strain ATCC 25618 / H37Rv)) (UniProt P9WFW3); assay: Assay for Asp RNA synthetase-1 from Mycobacterium tuberculosis; type: functional; parameters: scale not given: direction of the effect not stated beside the values; details: 30 µM; further: in the data most compounds retested in dose-response had high values
# T1 sequence (whole entry): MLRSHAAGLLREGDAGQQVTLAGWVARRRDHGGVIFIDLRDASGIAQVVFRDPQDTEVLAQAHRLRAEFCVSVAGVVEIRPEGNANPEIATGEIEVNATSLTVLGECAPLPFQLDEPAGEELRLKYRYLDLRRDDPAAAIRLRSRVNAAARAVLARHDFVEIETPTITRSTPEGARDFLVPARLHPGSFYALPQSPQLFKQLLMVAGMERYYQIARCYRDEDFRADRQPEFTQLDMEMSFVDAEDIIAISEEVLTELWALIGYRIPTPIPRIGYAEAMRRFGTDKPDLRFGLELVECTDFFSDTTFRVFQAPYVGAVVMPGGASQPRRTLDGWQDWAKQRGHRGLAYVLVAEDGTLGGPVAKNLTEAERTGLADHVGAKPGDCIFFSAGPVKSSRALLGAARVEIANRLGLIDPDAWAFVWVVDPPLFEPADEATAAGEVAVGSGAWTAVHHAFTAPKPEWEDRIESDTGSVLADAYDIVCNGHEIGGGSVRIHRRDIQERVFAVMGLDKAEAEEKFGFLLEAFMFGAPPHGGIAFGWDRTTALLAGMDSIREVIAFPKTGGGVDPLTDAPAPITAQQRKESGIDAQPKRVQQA
# [2] = target: Shiga toxin 2 (Escherichia coli O157:H7) (UniProt P09385+P09386); assay: E. coli 0.157:H7 Shiga Toxin SOP - stx2 screening assay; type: functional; parameters: scale not given: direction of the effect not stated beside the values; details: 30 µM
SMILES,Percent Effect [1],Percent Effect [2]
O=C(NCCNC(=O)N1CCC(c2ccccc2)C1)C1CC1 (centres undefined),-0.747%,-19.2%
COCc1cccc(NS(=O)(=O)c2cc(C(=O)O)cs2)c1,0.144%,-27.7%
COCCN1CCCC12CCN(C(=O)CC1CCCC1)CC2,-1.62%,-6.17%
CC1CCc2nc(O)c(C(=O)NCCN(C)C)cc2C1 (centres undefined),-0.552%,-8.38%
CCOc1ccc(-n2nnc(C(=O)O)c2-c2ccncc2)cc1,3.77%,-21.9%
Cc1ccccc1C(=O)N1CCOC2(CNCCOC2)C1 (centres undefined),-0.279%,-0.428%
COc1ccc(CCC(=O)Nc2cccnc2N2CCCC2)cc1Br,-3.21%,28.3%
O=C(NCCO)c1ccn(-c2ccc3ccccn23)n1,2.94%,-37%
Cc1n[nH]c(C2CN(C(=O)c3cc(Cl)c[nH]3)CCO2)n1 (centres undefined),2.37%,-2.92%
Cc1cn(CC(=O)NC2CCN(S(C)(=O)=O)CC2)c2ccccc12,2.86%,-10.4%
Cc1csc(N2CCCN(C(=O)C(C)n3ccnc3)CC2)n1 (centres undefined),1.2%,-6.32%
CCc1nnsc1C(=O)N1CCCN(Cc2nccn2C)CC1,1.58%,15.5%
Cn1ccnc1CN1CCN(Cc2cc(C#N)ccc2F)CC1,-5.71%,17.6%
Cc1cccc(Cn2c3c(ccc2=O)CCN(Cc2ccoc2)CC3)n1,2.51%,2.55%
CN1N=C(C(=O)NCc2ccc3c(c2)CCCN3C)CCC1=O,-4.96%,-42.9%
Cc1cc2c(=O)n3c(nc2s1)CCN(C(=O)c1ccncc1)CC3,0.789%,3.16%
CC(C)NC(=O)N1CC[C@@H]2CN(Cc3cccc(Cl)c3)S(=O)(=O)[C@@H]2CC1,5.42%,-9.22%

# From ChEMBL document CHEMBL3988442, “University of Dundee, Small-Polar-MMV Screening Library” (2021)
